In all, about 33,000 sequences were measured (“E-score (-0.5 to 0.5)”: median about -0.013, highest 2% from about 0.3 on). The entries come from a sample that favours the highest values as a whole.
What follows are sequences tested against T1, Msn1 (UniProt P22148) (assay: PBM E-score (8-mer binding enrichment) (E-score (-0.5 to 0.5)); higher = stronger / more preferred TF binding). Conditions: protein concentration: 200 nM; construct: GST-full length.
T1 sequence: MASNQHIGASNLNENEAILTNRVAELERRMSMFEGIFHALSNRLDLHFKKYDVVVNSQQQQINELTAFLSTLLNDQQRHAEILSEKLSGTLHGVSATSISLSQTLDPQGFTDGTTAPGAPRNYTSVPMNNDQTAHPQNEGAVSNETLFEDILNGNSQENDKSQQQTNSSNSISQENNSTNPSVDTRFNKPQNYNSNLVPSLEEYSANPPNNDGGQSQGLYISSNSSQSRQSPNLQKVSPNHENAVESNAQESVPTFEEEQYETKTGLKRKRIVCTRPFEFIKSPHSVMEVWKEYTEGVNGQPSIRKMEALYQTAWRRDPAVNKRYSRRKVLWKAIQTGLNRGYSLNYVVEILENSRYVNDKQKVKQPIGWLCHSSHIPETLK
Method: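 Universal 'all 10-mer' protein binding microarrays (Agilent AMADID 015681) probed with GST-tagged S. cerevisiae TFs (full-length or DBD) made by in vitro transcription/translation (PURExpress), about 100-200 nM. Bound TF was detected with fluorescent anti-GST. Each ungapped 8-mer (which stands for itself and its reverse complement) is scored by the PBM enrichment score (E-score), a modified Wilcoxon-Mann-Whitney statistic from -0.5 to +0.5, computed with the Universal PBM Analysis Suite. Scale: above 0.35 generally sequence-specific binding.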

Sequence | PBM E-score
GATGTCGC | 0.0908
ATTGTCTA | 0.391
GAGTATGC | -0.0467
CAATTCAG | 0.0996
TAACAAAA | 0.228
TGGCGAAA | -0.095
ATCCGAAC | -0.00081
CCGGCTCC | -0.269
CTATGGAC | 0.257
CTACGAAC | 0.0953
CGAGTGCG | 0.0204
ACAATGGG | 0.196
CCGTGACA | 0.164
ACCTCAGG | -0.129
GGGACACA | 0.449
CGTGTCCC | 0.437
AGAGGACA | 0.353
CACAAGAA | 0.105
ACATTTAC | 0.333
CCCTCGAA | -0.0781
CATTTGTC | 0.485
CTAAATGC | 0.035
CCCAGCCA | -0.156
CTGACAAA | 0.37
AAAAATGA | 0.143
AAGGACTT | 0.347

Sequence | PBM E-score
CAGGGACG | 0.165
ATAGGTAC | 0.199
GTGGACAC | 0.356
ACTTGTCG | 0.297
AAGGTACA | 0.166
CGGTACAA | 0.311
TCGGACCA | 0.12
GTACATTA | 0.278
GTCCGAAA | 0.312
GACAAGTA | 0.369
AGACATTG | 0.402
ACTGTCCC | 0.127
ACGTTAGT | 0.0228
AAGTACGG | 0.0556
ATCGTGCG | 0.306
GTCCGGAA | 0.368
ATTTGCCG | 0.136
AACCTCGT | -0.0168
AAATGTCG | 0.412
GACGGACC | -0.0404
CGGAGGAC | 0.0943
GCTGCGTA | -0.124
GATTGTGC | -0.0365
ACTAGCGA | 0.0418
AACGGACG | 0.0165
GACAATCC | 0.355

Sequence | PBM E-score
AAAGGACG | 0.032
CAGCGTTA | -0.131
ATGCGTTA | -0.0377
ATCCCACA | -0.141
ATGTCCAC | 0.446
AATGCGGA | 0.114
ATTAAAAG | 0.156
TCCTTCGA | 0.11
CAACGACC | -0.156
AATGTCAA | 0.3
AAGTCCTG | 0.292
CTCTGTAC | 0.0138
CAAAGGGC | -0.0864
CTATGTAC | 0.189
CTGTCACC | -0.0649
CAAGTCCG | 0.0478
ACGATAGT | 0.0402
CCGGACAA | 0.452
ACAGCCGA | -0.16
CGAATAAC | 0.0021
CCAAATAG | -0.0591
ATGGAAAT | 0.0754
GGATCATA | -0.0918
ACAAGACA | 0.34
ACACGACA | 0.225
CTGCGATA | 0.0274

Sequence | PBM E-score
ATTACGCG | -0.059
GAAGGACA | 0.471
CGTGGGAA | -0.0248
CCGCTTCC | -0.183
CCGAAAAC | 0.0665
ATGTGTCG | 0.194
GTACGAAA | 0.249
GACAGACC | 0.0373
CAGCTAGC | -0.19
GGTTAGAC | 0.076
AGTCAGAA | -0.0729
AGGTCGCG | 0.0713
AAGGACAC | 0.449
CCAAAGAG | -0.0341
ACAAAGGT | 0.218
TGTCTTAA | 0.375
ATCGGACA | 0.369
TAGGGACA | 0.484
CTCGGATA | 0.157
TGACACAA | 0.183
TTGGACAA | 0.47
GCTTCCAA | -0.0663
CAAAATGG | 0.133
ACGAGGAT | -0.178
AGATTTAT | 0.0411
AGACATGA | 0.226

Sequence | PBM E-score
AGGAGACG | -0.298
GCGCAGAA | 0.0474
GACAAAAC | 0.451
ACGTCCTA | 0.354
TAAAGATA | 0.0041
AGTACTAA | 0.121
CATGACAG | 0.13
TATGGAAA | 0.071
CGCCTGAC | -0.0177
CGGGACGA | 0.115
TCCACGGA | 0.299
AGACATAA | 0.373
GCGGCCGA | -0.0302
ACACATTC | 0.11
CGGCGACA | 0.0783
GATTCACC | -0.145
AAAATTTG | 0.16
TCGGGACA | 0.456
CACAAATC | 0.0687
ATGGGCAA | 0.0683
GCCACACA | -0.0564
AGATGCGA | 0.0645
GCCTAAAC | 0.0003
CATATTAA | 0.32
AGGATGTC | 0.398
GAGCCCTC | -0.318

Sequence | PBM E-score
ACCCGAAG | -0.0262
ATCCCACG | -0.0996
CCCCAATC | -0.222
AAGACACA | 0.169
CACACTGG | -0.259
ATGTGTCA | 0.217
AATGGAAT | 0.238
ACATAAAT | 0.307
ATTGGACC | -0.101
CCGCTCTA | 0.0134
CCTGTCTC | -0.0622
CGCCAACG | -0.126
GAAATTCA | 0.103
ACGAGCGT | -0.173
AAGGACCA | -0.0926
ACAGCTCG | -0.137
GCTCAACA | -0.0111
GGAATAAA | 0.119
GCACAGGA | 0.0138
CGATTTGA | -0.163
CAATTTCC | 0.0903
ATACAATA | 0.114
ACGACAGG | 0.0905
CGTGTCTC | 0.26
ACTAACGC | -0.108
GCGCGCGC | 0.333

Sequence | PBM E-score
GTTGGATA | 0.0207
GGTGACAA | 0.322
CGGATGTC | 0.348
CAGAGGAC | 0.0901
CTGGCAGC | -0.271
ACAGGACT | -0.0485
ATAAAGTA | 0.243
CGACAACC | 0.0461
AAGGACCC | -0.0634
AATAGGAC | 0.387
TATTTTGA | 0.033
ACGTGCTA | -0.167
GCATGTAA | -0.12
GTTAGAAA | -0.0269
CTCCTAGA | -0.0389
CTTTGTGC | 0.058
ACAAGTCA | 0.0996
CTGACATC | 0.143
CCAACGGC | -0.132
GGAACGAA | 0.0279

From the supplement of paper PMC3334620
